# Laboratory results reported in PubChem BioAssay (Tox21).
# Where “and” joins values, the source holds several entries; their conditions need not be identical. Equal entries are not always repeated. Results filed as inconclusive are left out. Where a call stands in place of a potency, no number is given. Some compounds were tested as several samples or in several runs, with calls that do not always agree. Calls of active or inactive are those of the source. Unless noted, calls come from the whole dose curve; as a rule, active = well fitted curve in the direction sought with a large enough effect in the repeat runs; inconclusive = weak or mixed curves; inactive = no such curve, though single readings can be large; an effect the other way counts as inactive or inconclusive.
# Experiments:
# [1] = qHTS assay to test for compound auto fluorescence at 535 nm (green) in HEK293 cells (AID 720680)
# [2] = qHTS assay to test for compound auto fluorescence at 460 nm (blue) in HEK293 cell free culture (AID 720681)
# Summary of the method: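 Compounds were added to cell-free DMEM with 10% FBS and fluorescence read directly. The blue channel used 405 nm excitation and 460 nm emission, with triamterene as the reference fluorophore.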
# [3] = qHTS assay to test for compound auto fluorescence at 535 nm (green) in HEK293 cell free culture (AID 720682)
# Summary of the method: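 Compounds were pin-transferred into cell-free DMEM with 10% FBS, and green fluorescence was read at excitation 485 nm and emission 535 nm. Intensities were expressed as fluorescein-equivalent values.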
# [4] = qHTS assay to test for compound auto fluorescence at 590 nm (red) in HEK293 cell free culture (AID 720683)
# Summary of the method: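 Cell-free wells of DMEM with 10% FBS received compound, and intrinsic fluorescence was read at excitation/emission 540/590 nm. Values expressed as equivalence to Rose Bengal sodium.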
# [5] = qHTS assay to test for compound auto fluorescence at 590 nm (red) in HepG2 cell free culture (AID 720684)
# Summary of the method: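 Rose Bengal sodium served as the reference for red signal. Test compounds were dispensed into serum-containing MEM (10% FBS) without cells, and plates were read at 540/590 nm.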
# [6] = qHTS assay to test for compound auto fluorescence at 460 nm (blue) in HepG2 cell free culture (AID 720685)
# Summary of the method: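 Cell-free plates of MEM plus 10% FBS received 23 nL compound or DMSO vehicle; blue-channel (405/460 nm) intensity scored against triamterene as reference fluorophore.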
# [7] = qHTS assay to test for compound auto fluorescence at 535 nm (green) in HepG2 cell free culture (AID 720686)
# [8] = qHTS assay to test for compound auto fluorescence at 460 nm (blue) in HepG2 cells (AID 720687)
# Summary of the method: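 HepG2 cells in MEM with 10% FBS, attached overnight at 37 C, were exposed to compound or DMSO for 1 hr at 37 C, 5% CO2. Blue fluorescence was read at 405/460 nm, with triamterene as reference fluorophore.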
# [9] = target: Glucocorticoid receptor (Homo sapiens) (UniProt P04150); assay: qHTS assay to identify small molecule agonists of the glucocorticoid receptor (GR) signaling pathway (AID 720691; active = well fitted activation curve with a large enough effect in the signal ratio in the repeat runs, not every such curve was filed as active; the % refers to the signal ratio)
# Summary of the method: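 Measures GR pathway activation through a GRE-beta-lactamase reporter stably integrated in HeLa cells, with 18 h compound treatment at 37 C and fluorescence detection using a FRET substrate.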
# [10] = qHTS assay to identify small molecule antagonists of the glucocorticoid receptor (GR) signaling pathway - cell viability counter screen (AID 720693); note: nearly all actives have a fitted effect of over 55% in size
# [11] = qHTS assay for identifying genotoxic compounds that show differential cytotoxicity against isogenic chicken DT40 cell lines with known DNA damage response pathways - wild type cell line (AID 743012); note: nearly all actives have a fitted effect of over 60% in size
# Summary of the method: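 Endpoint: CellTiter-Glo luminescence, 30 min RT. Cells: wild type DT40, 300/well. Exposure: compounds in DMSO, 40 h, 37 C/5% CO2, after ~0.5 h pre-incubation.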
# [12] = qHTS assay for identifying genotoxic compounds that show differential cytotoxicity against isogenic chicken DT40 cell lines with known DNA damage response pathways - Rev3 mutant cell line (AID 743014); note: nearly all actives have a fitted effect of over 55% in size; note: potency is the fitted concentration of half-maximal effect
# [13] = qHTS assay for identifying genotoxic compounds that show differential cytotoxicity against isogenic chicken DT40 cell lines with known DNA damage response pathways - Rad54/Ku70 mutant cell line (AID 743015); note: nearly all actives have a fitted effect of over 60% in size; note: potency is the fitted concentration of half-maximal effect
# [14] = qHTS assay to identify small molecule antagonists of the androgen receptor (AR) signaling pathway - cell viability counter screen (AID 743033; note: nearly all actives have a fitted effect of over 45% in size)
# [15] = qHTS assay to identify small molecule antagonists of the androgen receptor (AR) signaling pathway using the MDA cell line - cell viability counter screen (AID 743041; note: nearly all actives have a fitted effect of over 45% in size)
# Summary of the method: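 Cytotoxicity counter screen: MDA-kb2 AR-luc cells, compound + R1881, 16 h, 37C, 0% CO2; CellTiter-Fluor added at 15.5 h, fluorescence read after 30 min.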
# [16] = target: Glucocorticoid receptor (Homo sapiens) (UniProt P04150); assay: qHTS assay to identify small molecule antagonists of the glucocorticoid receptor (GR) signaling pathway (AID 720692; active = well fitted inhibition curve with a large enough effect in the signal ratio in the repeat runs, not every such curve was filed as active; the % refers to the signal ratio)
# Summary of the method: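 Tox21 10K library screened in concentration-response for blockade of dexamethasone (5 nM final)-induced GRE-bla reporter activity in HeLa cells; 18 h treatment, fluorescence read.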
# [17] = target: Androgen receptor (Homo sapiens) (UniProt P10275); assay: qHTS assay to identify small molecule antagonists of the androgen receptor (AR) signaling pathway (AID 743035; active = well fitted inhibition curve with a large enough effect in the signal ratio in the repeat runs, not every such curve was filed as active; the % refers to the signal ratio)
# Summary of the method: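 R1881 agonist challenge of a HEK293 UAS-beta-lactamase AR reporter line in the presence of compound (16 h, 37C); signal taken as FRET fluorescence after 2 h with LiveBLAzer B/G substrate at room temperature.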
# [18] = target: Androgen receptor (Homo sapiens) (UniProt P10275); assay: qHTS assay to identify small molecule agonists of the androgen receptor (AR) signaling pathway (AID 743036; active = well fitted activation curve with a large enough effect in the signal ratio in the repeat runs, with a control signal flat, not every such curve was filed as active; the % refers to the signal ratio)
# Summary of the method: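 Activation was read as beta-lactamase FRET signal from LiveBLAzer B/G substrate, added for 2 h at room temperature. Before that, GeneBLAzer AR-UAS-bla GripTite (HEK293) cells had 16 h compound exposure at 37C.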
# [19] = target: Androgen receptor (Homo sapiens) (UniProt P10275); assay: qHTS assay to identify small molecule agonists of the androgen receptor (AR) signaling pathway using the MDA cell line (AID 743040; note: nearly all actives have a fitted effect of over 20% in size); settings: MDA-kb2 AR-luc cells, MMTV luciferase, 16 h; at 70.3 µM (top of the series); stronger effect = higher value
# Summary of the method: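 Luciferase read-out, ONE-Glo, 30 min RT. Cells: MDA-kb2 AR-luc, MMTV promoter with AR and GR response elements. Compound exposure 16 h, 37C, 0% CO2, after 5 h pre-incubation. qHTS agonist mode.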
# [20] = target: Androgen receptor (Homo sapiens) (UniProt P10275); assay: qHTS assay to identify small molecule antagonists of the androgen receptor (AR) signaling pathway using the MDA cell line (AID 743042; note: nearly all actives have a fitted effect of over 55% in size)
# Summary of the method: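 MDA-kb2 breast carcinoma cells carrying MMTV-luciferase (AR/GR responsive) were co-treated with compounds and the agonist R1881 for 16 h at 37C. Inhibition read as ONE-Glo luminescence; CellTiter-Fluor fluorescence measured in parallel for cytotoxicity.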
# Sequence of Glucocorticoid receptor (Homo sapiens) (P04150 whole entry, looked up): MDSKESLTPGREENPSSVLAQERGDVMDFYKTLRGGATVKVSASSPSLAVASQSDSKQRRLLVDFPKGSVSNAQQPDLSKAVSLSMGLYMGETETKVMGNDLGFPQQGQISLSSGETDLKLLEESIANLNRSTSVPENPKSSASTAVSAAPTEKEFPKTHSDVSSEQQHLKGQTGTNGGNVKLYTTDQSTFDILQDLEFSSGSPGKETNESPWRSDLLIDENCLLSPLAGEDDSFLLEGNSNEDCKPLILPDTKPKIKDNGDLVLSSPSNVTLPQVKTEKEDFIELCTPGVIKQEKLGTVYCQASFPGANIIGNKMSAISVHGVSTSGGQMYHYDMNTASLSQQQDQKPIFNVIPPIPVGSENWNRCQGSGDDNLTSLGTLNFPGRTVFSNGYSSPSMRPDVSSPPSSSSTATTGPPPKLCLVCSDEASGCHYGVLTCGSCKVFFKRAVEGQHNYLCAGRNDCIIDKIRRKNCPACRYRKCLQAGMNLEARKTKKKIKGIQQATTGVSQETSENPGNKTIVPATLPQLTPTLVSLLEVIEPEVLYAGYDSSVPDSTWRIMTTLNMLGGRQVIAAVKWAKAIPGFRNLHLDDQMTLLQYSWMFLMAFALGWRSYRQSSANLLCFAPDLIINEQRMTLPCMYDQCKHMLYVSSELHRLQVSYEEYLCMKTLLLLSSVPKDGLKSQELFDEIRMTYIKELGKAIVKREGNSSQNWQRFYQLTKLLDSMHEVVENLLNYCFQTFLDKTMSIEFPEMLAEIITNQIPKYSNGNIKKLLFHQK
# Sequence of Androgen receptor (Homo sapiens) (P10275 whole entry, looked up): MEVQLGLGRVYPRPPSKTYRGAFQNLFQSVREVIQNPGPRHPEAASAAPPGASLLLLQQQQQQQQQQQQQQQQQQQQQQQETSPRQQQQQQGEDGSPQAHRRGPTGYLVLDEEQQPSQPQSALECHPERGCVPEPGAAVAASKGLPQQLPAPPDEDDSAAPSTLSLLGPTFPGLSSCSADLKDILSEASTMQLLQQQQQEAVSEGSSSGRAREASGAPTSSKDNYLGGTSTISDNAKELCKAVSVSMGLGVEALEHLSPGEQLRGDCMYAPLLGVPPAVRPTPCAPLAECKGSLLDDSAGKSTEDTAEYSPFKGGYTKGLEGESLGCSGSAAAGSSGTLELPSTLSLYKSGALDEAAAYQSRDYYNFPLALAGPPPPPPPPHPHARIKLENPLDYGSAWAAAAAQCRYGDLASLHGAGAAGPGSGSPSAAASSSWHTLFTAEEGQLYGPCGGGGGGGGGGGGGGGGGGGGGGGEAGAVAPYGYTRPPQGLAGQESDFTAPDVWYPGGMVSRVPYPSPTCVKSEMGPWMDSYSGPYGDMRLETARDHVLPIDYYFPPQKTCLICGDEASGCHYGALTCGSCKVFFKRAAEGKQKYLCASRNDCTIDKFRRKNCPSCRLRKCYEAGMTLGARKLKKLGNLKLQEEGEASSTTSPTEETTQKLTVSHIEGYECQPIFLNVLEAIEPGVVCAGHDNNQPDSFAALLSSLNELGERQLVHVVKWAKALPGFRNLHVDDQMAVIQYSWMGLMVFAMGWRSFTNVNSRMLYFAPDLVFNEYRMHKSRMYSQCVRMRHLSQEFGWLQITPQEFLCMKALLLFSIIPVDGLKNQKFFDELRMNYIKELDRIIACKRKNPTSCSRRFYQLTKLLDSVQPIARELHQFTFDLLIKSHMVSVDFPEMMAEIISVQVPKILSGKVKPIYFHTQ
smiles,measurement,setting,value
O=C(Cl)c1ccc(C(=O)Cl)cc1,outcome,[1],inactive
same,Potency,[2],inactive
same,outcome,[3],inactive
same,outcome,[4],inactive
same,outcome,[5],inactive
same,Potency,[6],inactive
same,outcome,[7],inactive
same,Potency,[8],inactive
same,outcome,[9],inactive
same,Potency,[10],inactive
same,Potency,[11],inactive
same,Potency,[12],inactive
same,Potency,[13],inactive
same,Potency,[14],inactive
same,Potency,[15],inactive
CCOC(=O)c1ccc(O)cc1,outcome,[1],inactive
same,Potency,[2],inactive
same,outcome,[3],inactive
same,outcome,[4],inactive
same,outcome,[5],inactive
same,Potency,[6],inactive
same,Potency,[8],inactive
same,outcome,[9],inactive
same,Potency,[16],inactive
same,Potency,[10],inactive
same,Potency,[11],inactive
same,Potency,[12],inactive
same,Potency,[13],inactive
same,Potency,[14],inactive
same,Potency,[15],inactive
CC(C=O)Cc1ccc(C(C)(C)C)cc1 (configuration not stated),outcome,[1],inactive
same,Potency,[2],inactive
same,outcome,[3],inactive
same,outcome,[4],inactive
same,outcome,[5],inactive
same,Potency,[6],inactive
same,Potency,[8],inactive
same,outcome,[9],inactive
same,Potency,[10],inactive
same,Potency,[11],inactive
same,Potency,[12],inactive
same,Potency,[13],inactive
same,Potency,[14],inactive
same,Potency,[17],inactive
same,Potency,[18],inactive
same,activity change,[19],-2.03% (inactive) and -1.92% (inactive)
same,Potency,[15],inactive
same,Potency,[20],inactive
CCCCCCCCC(=O)O,outcome,[1],inactive
same,Potency,[2],inactive
same,outcome,[3],inactive
same,outcome,[4],inactive
same,outcome,[5],inactive
same,Potency,[6],inactive
same,outcome,[7],inactive
same,Potency,[8],inactive
same,outcome,[9],inactive
same,Potency,[10],inactive
same,Potency,[11],inactive
same,Potency,[12],inactive
same,Potency,[13],inactive
same,Potency,[14],inactive
same,Potency,[15],inactive
CS(=O)(=O)c1ccc(Cl)cc1,outcome,[1],inactive
same,Potency,[2],inactive
same,outcome,[3],inactive
same,outcome,[4],inactive
same,outcome,[5],inactive
same,Potency,[6],inactive
same,outcome,[7],inactive
same,Potency,[8],inactive
same,outcome,[9],inactive
same,Potency,[16],inactive
same,Potency,[10],inactive
same,Potency,[12],inactive
same,Potency,[13],inactive
same,Potency,[14],inactive
same,Potency,[15],inactive
CC(COCC(C)OC(=O)c1ccccc1)OC(=O)c1ccccc1 (configuration not stated),outcome,[1],inactive
same,Potency,[2],inactive
same,outcome,[3],inactive
same,outcome,[4],inactive
same,outcome,[5],inactive
same,Potency,[6],inactive
same,outcome,[7],inactive
same,Potency,[8],inactive
same,outcome,[9],inactive
same,Potency,[10],inactive
same,Potency,[12],inactive
same,Potency,[13],61.1 µM (active)
same,Potency,[14],inactive
same,Potency,[15],inactive
Cc1ccccc1C=O,outcome,[1],inactive
same,Potency,[2],inactive
same,outcome,[3],inactive
same,outcome,[4],inactive
same,outcome,[5],inactive
same,Potency,[6],inactive
same,outcome,[7],inactive
same,Potency,[8],inactive
same,outcome,[9],inactive
same,Potency,[10],inactive
same,Potency,[11],inactive
same,Potency,[12],inactive
same,Potency,[13],inactive
same,Potency,[14],inactive
same,Potency,[15],inactive
Cc1cc(CC(=O)O)n(C)c1C(=O)c1ccc(Cl)cc1,outcome,[1],inactive
same,Potency,[2],inactive
same,outcome,[3],inactive
same,outcome,[4],inactive
same,outcome,[5],inactive
same,Potency,[6],inactive
same,outcome,[7],inactive
same,Potency,[8],inactive
same,outcome,[9],inactive
same,Potency,[10],inactive
same,Potency,[11],inactive
same,Potency,[12],inactive
same,Potency,[13],inactive
same,Potency,[14],inactive
same,Potency,[15],inactive
CCCCCCCCO,outcome,[1],inactive
same,Potency,[2],inactive
same,outcome,[3],inactive
same,outcome,[4],inactive
same,outcome,[5],inactive
same,Potency,[6],inactive
same,outcome,[7],inactive
same,Potency,[8],inactive
same,outcome,[9],inactive
same,Potency,[16],inactive
same,Potency,[10],inactive
same,Potency,[11],inactive
same,Potency,[12],inactive
same,Potency,[13],inactive
same,Potency,[14],inactive
same,Potency,[15],inactive
CCCCCCCCCCCCCC(=O)O,outcome,[1],inactive
same,Potency,[2],inactive
same,outcome,[3],inactive
same,outcome,[4],inactive
same,outcome,[5],inactive
same,Potency,[6],inactive
same,Potency,[8],inactive
same,outcome,[9],inactive
same,Potency,[16],inactive
same,Potency,[10],inactive
same,Potency,[12],inactive
same,Potency,[13],inactive
same,Potency,[14],inactive
same,Potency,[15],inactive
OCc1ccc(Cl)cc1Cl,outcome,[1],inactive
same,Potency,[2],inactive
same,outcome,[3],inactive
same,outcome,[4],inactive
same,outcome,[5],inactive
same,Potency,[6],inactive
same,outcome,[7],inactive
same,Potency,[8],inactive
same,Potency,[10],inactive
same,Potency,[11],inactive
same,Potency,[12],inactive
same,Potency,[13],inactive
same,Potency,[14],inactive
same,Potency,[15],inactive
CC/C(C)=N/O,outcome,[1],inactive
same,Potency,[2],inactive
same,outcome,[3],inactive
same,outcome,[4],inactive
same,outcome,[5],inactive
same,Potency,[6],inactive
same,Potency,[8],inactive
same,outcome,[9],inactive
same,Potency,[16],inactive
same,Potency,[10],inactive
same,Potency,[12],inactive
same,Potency,[13],inactive
same,Potency,[14],inactive
same,Potency,[15],inactive
O=Cc1ccc(CO)o1,outcome,[1],inactive
same,Potency,[2],inactive
same,outcome,[3],inactive
same,outcome,[4],inactive
same,outcome,[5],inactive
same,Potency,[6],inactive
same,outcome,[7],inactive
same,Potency,[8],inactive
same,outcome,[9],inactive
same,Potency,[10],inactive
same,Potency,[12],inactive
same,Potency,[13],inactive
same,Potency,[14],inactive
same,Potency,[15],inactive
COC(=O)/C=C\C(=O)OC,outcome,[1],inactive
same,Potency,[2],inactive
same,outcome,[3],inactive
same,outcome,[4],inactive
same,outcome,[5],inactive
same,Potency,[6],inactive
same,outcome,[7],inactive
same,Potency,[8],inactive
same,outcome,[9],inactive
same,Potency,[10],inactive
same,Potency,[12],inactive
same,Potency,[13],inactive
same,Potency,[14],inactive
same,Potency,[15],inactive
CCCCCCCCCCCC(=O)N(C)CC(=O)O,outcome,[1],inactive
same,Potency,[2],inactive
same,outcome,[3],inactive
same,outcome,[4],inactive
same,outcome,[5],inactive
same,Potency,[6],inactive
same,outcome,[7],inactive
same,Potency,[8],inactive
same,outcome,[9],inactive
same,Potency,[10],inactive
same,Potency,[12],66.4 µM (active)
same,"activity, negative = cytotoxicity",[12],3.78% [at 8.53 µM] (inactive)
same,Potency,[13],66.4 µM (active)
same,"activity change, negative = cytotoxicity",[13],-12.4% [at 8.55 µM] (inactive)
same,"activity change, negative = cytotoxicity",[14],1.79% [at 7.04 µM] (inactive)
same,Potency,[15],inactive
CCCOCC(C)O (configuration not stated),outcome,[1],inactive
same,Potency,[2],inactive
same,outcome,[3],inactive
same,outcome,[4],inactive
same,outcome,[5],inactive
same,Potency,[6],inactive
same,outcome,[7],inactive
same,Potency,[8],inactive
same,Potency,[10],inactive
same,Potency,[11],inactive
same,Potency,[12],inactive
same,Potency,[13],inactive
same,Potency,[14],inactive
same,Potency,[17],inactive
same,Potency,[18],inactive
same,activity change,[19],-0.141% (active) and -0.54% (inactive)
same,Potency,[15],inactive
same,Potency,[20],inactive
